Hit rate of the full screen: of about 370,000 compounds, about 4,100 (1.1%) were called active. Many of the other results were omitted from the sample, so actives are more common in it than they were. Values without a mark were called inactive.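 How the source made its calls: active means inhibition above the mean over all tested compounds plus 3 SD (cut at about 3.6% in these data); inactive means the rest.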

The assay in a line: relief of DAX-1 repression of SF-1 activity – cell-based, luminescence, SF-1 (NR5A1), full-length DAX-1, primary screen (AID 652010).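 Further: 0% = DAX-1 cells with DMSO and 100% = cells lacking DAX-1 with DMSO.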 Particulars: HEK293T StAR-luciferase reporter, SF-1/DAX-1 repression relief; at 6.8 µM; stronger effect = higher value.
Consider `COc1ccc(CCNC(=O)COC(=O)Cc2ccccc2F)cc1`, for which the inhibition is 5.57% (active).

For the compound `COc1cccc(CNC(=O)C2CCCN(c3nc4ccccc4o3)C2)c1OC` (stereo not drawn), the inhibition was -1.08%.

For the compound `O=C(NN=Cc1ccccc1)c1ccccc1`, the inhibition is 3.83% (active).

For the compound `CCOc1ccccc1C(=O)N1CCC[C@@H]1C(=O)N1CCC[C@H]1C(=O)NCc1ccccc1`, the inhibition was 0.55%.

Consider `Cc1ccc(S(=O)Cc2ccc(C(=O)N3CCN(C4CCCCC4)CC3)o2)cc1` (stereo not drawn), for which the inhibition is 5.98% (active).

Regarding `CCOc1ccc(N2CC(C(=O)NCc3ccccn3)CC2=O)cc1` (stereo not drawn), the inhibition was -0.17%.

Turning to `Cc1c[nH]c2cccc(-c3ccc(Cl)cc3)c12`, the inhibition was -0.32%.

Take `COC(=O)C1=C(C)N(Cc2ccccc2C(F)(F)F)C(=NCC2CC2)NC1c1cccc(Cl)c1` (stereo not drawn): the inhibition was 0.1%.

For `Cc1ccc(OCCCC(=O)Nc2ccc3c(c2)OCCO3)cc1`, the inhibition is -0.75%.

In the case of `Cc1ccc(-c2nc3c(C)cc(Br)cn3c2Cc2ccccc2)cc1`, the inhibition is -0.26%.

For the compound `CCOc1ccc(NC(=O)N(CCC(C)C)C(C)c2ccco2)cc1` (stereo not drawn), the inhibition was -0.03%.

Turning to `CCOC(=O)c1csc(NC(=O)C2CCCN(S(=O)(=O)c3ccc(Cl)s3)C2)n1` (stereo not drawn), the inhibition was -2.18%.

`COCCCNC(=O)COc1cc(C)c(Cl)c(C)c1`: the inhibition was -0.64%.

For the compound `COc1ccc(C(=O)NCCSc2ccccc2C)cc1`, the inhibition is 2.33%.

`CN(CC(=O)Nc1cccc(F)c1)C(=O)C1CC(=O)N(CCc2ccccc2)C1` (stereo not drawn): the inhibition is 4.19% (active).

Consider `O=C(c1ccco1)N1CCN(C(=O)c2cc(-c3ccccc3F)no2)CC1`, for which the inhibition was 0.38%.

`Cc1nc(N2CCCCC2)sc1C=O`: the inhibition was 0.27%.

Turning to `CN1CCN(CCNC(=O)Nc2ccccc2[N+](=O)[O-])CC1`, the inhibition is -0.08%.

Turning to `Cc1cccc(NC(=O)/C=C/c2ccc3c(c2)OCO3)n1`, the inhibition was 5.26% (active).

`Cc1ccc(NC(=O)c2csc3c2CCCC3)cc1`: the inhibition was 4.28% (active).

Regarding `Cc1ccc(S(=O)(=O)N2CCN(C(=O)COC(=O)CNC(=O)c3ccc(C(C)(C)C)cc3)CC2)c(C)c1`, the inhibition is -0.26%.

Regarding `N#Cc1ccccc1OC[C@@H](O)CN1CCC(C(O)(c2ccccc2)c2ccccc2)CC1`, the inhibition was -0.84%.

Take `CCCNC(=O)C1CC(=O)N(c2ccc(OCC(=O)Nc3cccc(C)c3C)cc2)C1` (stereo not drawn): the inhibition was 0.23%.

For `C[C@H]1CCC/C=C/C(=O)c2c(O)cc(O)cc2CC(=O)O1`, the inhibition is -6.29%.

As for `CCOC(=O)[C@]12CCCC=C1N(CCCOC)C(=O)[C@@H]2CC(=O)N1CCOCC1`, the inhibition was -0.49%.

Take `NS(=O)(=O)c1ccc(CCNC(=O)c2ccc(Cl)cc2[N+](=O)[O-])cc1`: the inhibition was -0.5%.

With `COC(=O)C1CN(Cc2ccc(F)cc2)CCS(=O)(=O)N1Cc1ccc(Cl)cc1` (stereo not drawn), the inhibition is -1.11%.

On to `Cc1ccc(C(=O)NN(CCC#N)C2=NS(=O)(=O)c3ccccc32)cc1`, for which the inhibition is 0.06%.

Consider `COc1ccc(C(=O)CSc2nnc(-c3cnccn3)n2-c2ccc(C)cc2)cc1`, for which the inhibition is 0.38%.

On to `CC(C)c1nc2cc(C(=O)NC(C)c3cnn(C)c3)ccc2o1` (stereo not drawn), for which the inhibition was -0.03%.

As to `COc1ccc2cc(C(=O)C3CCCN(C(=O)c4sc(C)nc4C)C3)ccc2c1` (stereo not drawn), the inhibition is 0.57%.

For `COc1ccccc1C(=O)CSc1nnc(-c2ccccn2)n1-c1ccccc1`, the inhibition was -0.86%.

For `Cc1ccc2c(c1)C1CN(C)CCC1N2S(=O)(=O)c1ccc(Oc2ccc([N+](=O)[O-])cc2)cc1` (stereo not drawn), the inhibition was -0.52%.

Take `O=C(CSc1nnc(-c2ccccn2)n1-c1ccccc1)Nc1ccc2cn[nH]c2c1`: the inhibition is -1.05%.

Regarding `COC(=O)C1=C(C)N(Cc2cccc(C(F)(F)F)c2)C(=NCc2ccccc2)NC1c1ccccc1C(F)(F)F` (stereo not drawn), the inhibition was -0.23%.

Take `COc1ccc(C(=O)COC(=O)C(O)c2ccccc2)c(OC)c1` (stereo not drawn): the inhibition was 3.84% (active).

`O=C(COC(=O)CNC(=O)c1ccccc1F)NCC(F)(F)F`: the inhibition is -0.62%.

Turning to `COC(=O)[C@H](C(C)C)N(CCc1cn(Cc2ccccc2)nn1)S(=O)(=O)c1ccc(F)cc1Br`, the inhibition is -1.05%.

Turning to `C[C@@H](NC(=O)c1ccccc1OCC(=O)Nc1ccc(I)cc1)C(=O)N(C)Cc1ccccc1`, the inhibition is -1.33%.

In the case of `Cn1c(-c2ccccc2)c[n+]2c1CCCCC2`, the inhibition is 0.1%.

On to `C(=N\Nc1ccc2ccccc2n1)/c1ccc2c(c1)OCO2`, for which the inhibition was 8.27% (active).

For the compound `Cc1cccc(NC(=O)C(C)N2C(=O)C3C4CC(C(Br)C4Br)C3C2=O)c1` (stereo not drawn), the inhibition was -0.17%.

Turning to `COC(=O)[C@]12C[C@H](CC(=O)N3CCN(C(=O)C4CC4)CC3)C(=O)N(CCC3=CCCCC3)C1=C[C@H](C(C)C)O[C@@H]2C1CC1`, the inhibition was -0.81%.

`Cc1cccc(/C(N)=N/OC(=O)c2ccccc2Cl)c1`: the inhibition was 4.38% (active).

With `Cc1ccc(S(=O)(=O)N(NC2=NS(=O)(=O)c3ccccc32)C(=O)c2ccccc2)cc1`, the inhibition was 0.29%.

With `CC(=O)c1ccc(NC(=O)c2cc(-c3cccs3)on2)cc1`, the inhibition was 0.84%.

Take `Cc1ccc(C)c(-n2ccnc2SCC(N)=O)c1`: the inhibition is -0.07%.

Take `COc1ccccc1-c1nnc(NC(=O)c2ccc3ncsc3c2)o1`: the inhibition was 0.87%.

Take `O=C(c1cc(-c2cccs2)on1)N1CCCCC1`: the inhibition is 4.8% (active).

As for `CN(C)S(=O)(=O)c1cccc(C(=O)N/N=C\c2ccco2)c1`, the inhibition is 0.25%.

On to `Cc1cc(NC(=O)Nc2ccccc2[N+](=O)[O-])no1`, for which the inhibition was -0.12%.

As to `COc1cc(NC(=O)c2ccc(-c3csc(C)n3)cc2)c(OC)cc1Cl`, the inhibition is 0.05%.

In the case of `CC(=O)Nc1ccc(S(=O)(=O)Oc2ccc(Br)cc2C(=S)N2CCOCC2)cc1`, the inhibition is -1.94%.

Consider `O=C(NCCc1cccc(F)c1)C1CCCN(c2nc3ccccc3s2)C1` (stereo not drawn), for which the inhibition is 0.01%.

Take `CC[C@]12c3[nH]c4cc(CCC(=O)N(C)C)ccc4c3CCN1C(=O)[C@@H](CC(=O)NCc1ccco1)C[C@@H]2C(=O)N1CCN(C(=O)c2ccco2)CC1`: the inhibition is 0.22%.

On to `CC(NCc1ccco1)C(=O)N1CCCCC1` (stereo not drawn), for which the inhibition was -0.66%.

For `Cc1cc(N=Nc2ccc3ccccc3c2)ccc1O`, the inhibition is 4.24% (active).

Take `Cc1ccsc1C(=O)NC1CCCCC1C` (stereo not drawn): the inhibition is -0.66%.

Consider `CCOc1cccc(C(=O)Nc2cnn(Cc3ccccc3)c2)c1`, for which the inhibition is -0.67%.

Consider `CCCOc1ccc(-c2c(C(=O)N/N=C/c3ccco3)nnn2-c2nonc2N)cc1`, for which the inhibition was -0.59%.

As for `O=C(Nc1ncccc1O)c1ccc(S(=O)(=O)N2CCCC2)cc1`, the inhibition was 10.9% (active).

For the compound `COc1ccc(N(CC(=O)N2CCCCCC2)S(=O)(=O)c2ccccc2)cc1`, the inhibition was -0.37%.

Consider `O=c1c2cc([N+](=O)[O-])ccc2nc2n1CCC2`, for which the inhibition is 0.07%.

For the compound `Brc1ccc(COCCc2cn(Cc3ccccc3)c3ccccc23)cc1`, the inhibition was 1.27%.

As to `CN1CCN(C(=O)c2ccc(-c3ccc(Br)cc3)o2)CC1`, the inhibition was 4.56% (active).

As for `O=C(NC(=S)NC1CCCCC1)c1ccc(Cl)cc1`, the inhibition is 7.22% (active).

On to `CC1(C)NC(=O)N(CC(=O)N2CCN(S(=O)(=O)c3ccccc3F)CC2)C1=O`, for which the inhibition was -1%.

Turning to `Cc1nnc(SC(C)C(=O)Nc2ccc(S(=O)(=O)NC3CCCCC3)cc2)s1` (stereo not drawn), the inhibition is 0.57%.

`N#CCC[C@H]1CC[C@]2(CCCN(Cc3ccc(Cl)cc3)C2)O1`: the inhibition was 0.06%.

In the case of `N/C(=N\OC(=O)CCC1CCCCC1)c1ccccn1`, the inhibition is 4.25% (active).

Take `O=C(CCc1ccccc1F)N1CCN(c2ccccc2)CC1`: the inhibition was -0.1%.

As to `O=C(C1CCCO1)N(c1ccc(F)cc1)C1C=CS(=O)(=O)C1` (stereo not drawn), the inhibition was -0.69%.

For the compound `COC(=O)c1ccc2nc(-c3ccc(F)cc3)c(Cc3ccc(C)cc3)n2c1`, the inhibition was 0.98%.

Consider `CCOc1ccc(-n2c(SCC(=O)Nc3cc(C)c(NC(=O)c4ccccc4)cc3OC)nnc2-c2cccs2)cc1`, for which the inhibition was -3.08%.

On to `Brc1ccc2nc(N3CCCC3)sc2c1`, for which the inhibition is 7.95% (active).

Turning to `O=C(Nc1ccccc1C(=O)N1CCOCC1)c1ccc(Cl)cc1`, the inhibition was -0.37%.

On to `CCOC(=O)CNC(=O)CSc1ncccc1-c1nc2ccccc2[nH]1`, for which the inhibition was 0.2%.

`O=C(CSc1nnc(CNC(=O)c2ccc(F)cc2)o1)Nc1ccc2c(c1)OCO2`: the inhibition is -1.07%.

Consider `O=C(NCC1COc2ccccc2O1)c1ccc(NC(=O)c2cc(F)ccc2F)cc1` (stereo not drawn), for which the inhibition was -1.54%.

In the case of `CCN(CC)C(=O)CC[C@H]1CC[C@]2(CCCN(Cc3ccc(Cl)cc3)C2)O1`, the inhibition is -0.32%.

Consider `COc1ccc(C(=O)OCCN2CCN(C3CN(Cc4cn(Cc5ccccc5F)nn4)S(=O)(=O)C3)CC2)cc1OC` (stereo not drawn), for which the inhibition is -2.65%.

On to `O=C(Nc1ccc(N2CCN(C(=O)c3ccccc3)CC2)c(Cl)c1)c1cccnc1`, for which the inhibition is -1.45%.

Consider `COc1ccccc1Cc1c(-c2ccc(Cl)cc2)nc2ccc(Cl)cn12`, for which the inhibition was 2.6%.

As to `Cc1ccccc1CN1CCCCC(NC(=O)c2cccc(C#N)c2)C1=O` (stereo not drawn), the inhibition is -1.4%.

As for `O=C(Nc1ccc(-n2ccnc2P(=O)(O)c2ccccc2)cc1)c1ccccc1Br`, the inhibition is 0.24%.

As to `COc1cc(C2c3cc4c(cc3C(O)C3COC(=O)C23)OCO4)cc(OC)c1OC` (stereo not drawn), the inhibition was 7.49% (active).

As for `COC(=O)c1c(-c2ccc(OC)cc2)c2c(c3c4cc(OC)ccc4n(S(=O)(=O)c4ccc(F)cc4)c13)C(=O)N(C)C2`, the inhibition was -2.04%.

In the case of `CC(=O)NC(c1cccc(F)c1)c1nc(-c2cccc(F)c2)cs1` (stereo not drawn), the inhibition is -0.34%.
